Rows were chosen to be rich in hits. Some 2.5% of all compounds tested hit in one or more screens of this group.
TrxR1 substrate: qHTS Assay for Substrates of Mammalian Selenoprotein Thioredoxin Reductase 1 (TrxR1): qHTS; Thioredoxin reductase 1, cytoplasmic (Rattus norvegicus), O89049; purified TrxR1 substrate turnover, NADPH consumption readout; Potency, µM (series often up to 114 µM), inactives show top-dose activity change, negative = substrate turnover; 0.01% of 390,000 active; AID 588456, 2011; also: potency is read from the fitted curve at half-maximal effect; % is scaled to controls: 0 for no effect and ±100 for the full control effect; nearly all actives have a fitted effect of over 50% in size
Target sequence (O89049 whole entry, looked up): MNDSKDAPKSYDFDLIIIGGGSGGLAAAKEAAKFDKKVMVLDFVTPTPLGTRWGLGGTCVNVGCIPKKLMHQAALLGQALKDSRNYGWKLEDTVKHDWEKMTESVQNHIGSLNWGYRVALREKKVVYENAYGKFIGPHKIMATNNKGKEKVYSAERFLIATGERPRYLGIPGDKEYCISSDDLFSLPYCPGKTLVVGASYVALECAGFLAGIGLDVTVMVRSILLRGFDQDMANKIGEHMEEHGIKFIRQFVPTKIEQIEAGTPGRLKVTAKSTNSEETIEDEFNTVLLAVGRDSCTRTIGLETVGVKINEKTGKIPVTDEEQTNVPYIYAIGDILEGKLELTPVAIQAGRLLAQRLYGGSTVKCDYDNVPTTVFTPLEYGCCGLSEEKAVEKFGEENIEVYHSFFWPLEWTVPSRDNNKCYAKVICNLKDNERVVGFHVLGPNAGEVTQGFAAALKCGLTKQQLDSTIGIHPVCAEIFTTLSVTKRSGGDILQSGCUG
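Rat TrxR1, dispensed at 90 nM, was prereduced with 400 uM NADPH (final) for 5 min at ~22 deg C, then incubated with compound 15 min before 400 uM selenite. A first-read NADPH fluorescence drop versus no-compound background flagged substrates.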
miR-21 act: qHTS Assay for Modulators of miRNAs and/orActivators of miR-21; Potency, µM (highest dose often 38.3 µM), without a hit: top-dose activity change, positive = activation, most hits filed as activators; 340,000 tested, under 10 active; HeLa miR-21 FLuc reporter, luciferase, 48 h; AID 2288, 2010;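 also: % of control where 0% means no effect; miR-21 action dims this reporter so a rising signal means less miR-21 action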
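Using DMEM plus 10% FBS, HeLa miR-21-FLuc cells are incubated with test compounds (final up to about 40uM) for 48 hours; firefly luciferase signal is then imaged following reagent-mediated lysis.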
Anesthetic bind: qHTS Assay for Identification of Novel General Anesthetics; Ferritin light chain (Equus caballus), P02791; apoferritin/1-aminoanthracene competitive binding, fluorescence; Potency, µM (doses to about 77.5 µM), for inactives: at the top dose activity change, negative = displacement, usual class: inhibitors; 0.074% of 350,000 active; also: potency is read from the fitted curve at half-maximal effect; % is scaled to controls: 0 for no effect and ±100 for the full control effect; nearly all actives have a fitted effect of over 20% in size
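Concentration-response curves derived by four-parameter Hill fitting of normalized fluorescence, where compounds displaced 1-AMA from 10 uM horse apoferritin following a brief 10 min room-temperature incubation; propofol titration acted as positive control.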
rTrxR1 inhibitor: qHTS Assay for Inhibitors of Mammalian Selenoprotein Thioredoxin Reductase 1 (TrxR1): qHTS. Thioredoxin reductase 1, cytoplasmic (Rattus norvegicus), O89049. recombinant rTrxR1, NADPH fluorescence consumption, selenite substrate. Potency, µM (series often up to 114 µM), without a hit: top-dose activity change, negative = inhibition, usual class: inhibitors. 1% of 390,000 active. AID 588453, 2011; also: potency is read from the fitted curve at half-maximal effect; % is scaled to controls: 0 for no effect and ±100 for the full control effect; nearly all actives have a fitted effect of over 65% in size
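Rat TrxR1 (90 nM in the dispensed reagent) was pre-reduced with 400 uM NADPH for 5 min at room temperature, then incubated with compound for 15 min. After 400 uM selenite was added, NADPH fluorescence (Ex 340/Em 450 nm) was followed for 8 min.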
ClpP mod: qHTS Assay for Activators of ClpP; ATP-dependent Clp protease proteolytic subunit (Bacillus subtilis (strain 168)), P80244; AID 651965, 2013; 1.9% of 340,000 active; purified B. subtilis ClpP, FRET peptide cleavage, 20 min; Potency, µM (series often up to 57.5 µM), for the others: at the highest dose activity change, negative = active; active = well fitted falling curve with a large enough effect; inconclusive = small, poorly fitted or top-dose-only effect; inactive = no such curve, though single readings can be large or run the other way; also: potency is read from the fitted curve at half-maximal effect; the source files actives as falling curves though it sought activators and does not explain the sign; nearly all actives have a fitted effect of over 65% in size
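FRET quenching reversal measured ClpP activation: 10 microg/mL B. subtilis ClpP at pH 8 with the FRET-FV decapeptide, read at 430 nm after 320 nm excitation. The 20-min minus 0-min signal was scaled between DMSO/no-enzyme wells and ADEP (5.8 microM final).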
The depositor's hits bear a star; i = inactive; u = inconclusive; x = no result shown; [ ] = remark or other dose. Unless noted, calls follow the shape of the dose curve; as a rule, active = well fitted curve in the direction sought with a large enough effect; inconclusive = small, poorly fitted or top-dose-only effect, or another doubt; inactive = no such curve, though single readings can be large; an effect the other way counts as inactive or inconclusive.

SMILES | TrxR1 substrate | miR-21 act | Anesthetic bind | rTrxR1 inhibitor | ClpP mod
CCCCN(CCCC)c1cc(C)nc(-c2ccccc2O)n1 | 77.9% | -6.3% | -14.6% | 61.3% | 31.6µM*
COc1cccc2[nH]c3c(N4CCC(C)CC4)ncnc3c12 | 10.9% | -17.4% | -10.5% | 13.4% | 14.1µM*
Cc1ccc(/C=C/C(=O)c2ccc(C)cc2)cc1 | -0.8%[57.1 µM] | -17.6% | -11.2% | -4.8%[57.1 µM] | -0.4%
Cc1cccc(CNC(=O)CCCN2C(=O)c3cccnc3Oc3ccccc32)c1 | 0.8% | 0.9% | -11.0% | 15.4% | 0.5%
O=C(O)c1ccccc1-c1cc2ccccc2[nH]1 | -0.6%[57.1 µM] | x | x | 5.0%[57.1 µM] | 0.2%
COc1ccc(C)cc1NC(=O)c1cc2c(s1)CCC2 | -17.4% | -49.3% | -15.9% | -18.2% | -8.6%
CCOc1cc(S(=O)(=O)N(CC)CC)c(OCC)cc1-n1cnnn1 | 60.8% | -7.3% | -12.0% | 0.9% | 15.8µM*
CCCCC(=O)Nc1ccc(C(=O)OCc2cc(=O)n3ccsc3n2)cc1 | -12.4%[57.1 µM] | 8.6% | u | -17.4%[57.1 µM] | -8.8%
CC1CCc2onc(C(=O)N3CCN(c4ccc(F)cc4)CC3)c2C1 (stereo not drawn) | -6.0% | 3.9% | -12.7% | 5.9% | -3.8%
O=C(OCc1ccco1)c1ccc2c(c1)N(Cc1cccc(F)c1)C(=O)c1ccccc1S2 | 1.7%[57.1 µM] | -4.5% | -14.7% | 15.2%[57.1 µM] | -4.3%
CCCc1cc(=O)oc2c(CN3CCN(C)CC3)c(O)c(Cl)cc12 | i | -11.8% | 939.0% | 39.8µM* | 6.5%
CC(=O)c1cccc(OCc2cc(C(=O)N(C)C(C)c3ccccn3)no2)c1 (stereo not drawn) | 4.2% | 2.1% | -20.6% | 50.1µM* | 0.5%
CCOc1cc(S(=O)(=O)N2CC=C(c3ccc(F)cc3)CC2)c(OCC)cc1-n1cnnn1 | 17.0% | u | -7.7% | 4.9% | u
CCC(C)Nc1ccc(NC(C)CC)cc1 (stereo not drawn) | u | x | x | 20µM* | -1.6%
COc1cccc(/C=N/NC(=O)CCc2n[nH]c(=O)[nH]c2=O)c1O | 15.1% | -5.3% | 11.3% | 22.8% | 10µM*
CCCc1cc(=O)oc2c(CN3CCN(C)CC3)c(O)ccc12 | 869.2% | 2.6% | 365.8% | 79.4µM* | 3.9%
CC(C)c1nc2sc3c(SCC(=O)NCc4ccco4)ncnc3c2c2c1CCC2 | u | -19.5% | u | u | 25.1µM*
CCc1nnc(NC(=O)C2CCN(c3nccc(C)n3)CC2)s1 | 12.4% | -5.9% | 0.8% | 7.0% | 31.6µM*
OC(c1nc2ccccc2[nH]1)C(O)c1nc2ccccc2[nH]1 (stereo not drawn) | 6.0% | -15.2% | -14.4% | 6.9%[57.1 µM] | 1.1%
CCCOC(=O)c1ccc(-c2ccc(C=O)o2)cc1 | 73.7% | -44.3% | -4.7% | 31.6µM* | 49.7%
COC(=O)N1C(=O)[C@@](Cc2ccccc2)(c2ccccc2)N1C(=O)OC | 13.5%[57.1 µM] | 2.7% | -2.9% | u | 2.1%
CCOC(=O)CNC(=O)Nc1nnc(-c2ccc(OCC)cc2)o1 | 25.3% | -4.8% | -9.4% | 9.1% | 6.31µM*
N#CC1=C(N)SC(N)=C(C#N)C1CCc1ccccc1 | 5.5% | 10.6% | -8.9% | u | 31.6µM*
CCC(Cc1ccccc1)NC(=O)Cn1ncc2c3ccccc3n(Cc3ccccc3)c2c1=O (stereo not drawn) | 11.2% | -1.9% | -8.2% | 11.9% | 4.6%
CCCc1cc(=O)oc2c(CN(CC)CC)c(O)c(Cl)cc12 | 953.1% | -8.6% | 541.4% | 17.8µM* | x
COc1ccc(CC(=O)N2CCc3cc(OC)c(OC)cc3C2COc2cc(C)cc(C)c2)cc1OC (stereo not drawn) | 0.5%[57.1 µM] | 19.4% | 6.0% | 9.3%[57.1 µM] | -2.1%
Cc1cc(N(C)C)cc(C)c1/C=C/c1ccnc2ccccc12 | -3.6% | x | x | 6.2% | 0.2%

Compound activity (PubChem BioAssay)
